Where “and” joins values, the source holds several entries; their conditions need not be identical. Identical values can stand only once. Inconclusive results are not listed. Where a structure was tested more than once in an assay, its records may differ in their call. Calls of active or inactive are those of the source. How the source made its calls, unless noted: active means hit-call score of the fitted dose curve at least 0.9, where 1 is the maximum; inconclusive means response in the unintended direction; inactive means score below 0.9.

The target of test [1] is Androgen receptor (Homo sapiens) (UniProt P10275). As to the kind of experiment: ATG_AR_TRANS: Attagene TRANS-FACTORIAL HepG2 Assay for human Androgen Receptor (AR) (AID 2282973). The conditions noted are these: HepG2 Attagene TRANS-FACTORIAL AR reporter transcription. The gist of the method: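 HepG2 cells transiently transfected with AR-Gal4 chimera and GAL4-UAS reporter units; chemical exposure 24 h. Reporter mRNA quantified by RT-PCR with fluorescent labelling and capillary electrophoresis; gain-of-signal fitted against DMSO.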
Sequence of Androgen receptor (Homo sapiens) (P10275 whole entry, looked up, the tested form may be a part): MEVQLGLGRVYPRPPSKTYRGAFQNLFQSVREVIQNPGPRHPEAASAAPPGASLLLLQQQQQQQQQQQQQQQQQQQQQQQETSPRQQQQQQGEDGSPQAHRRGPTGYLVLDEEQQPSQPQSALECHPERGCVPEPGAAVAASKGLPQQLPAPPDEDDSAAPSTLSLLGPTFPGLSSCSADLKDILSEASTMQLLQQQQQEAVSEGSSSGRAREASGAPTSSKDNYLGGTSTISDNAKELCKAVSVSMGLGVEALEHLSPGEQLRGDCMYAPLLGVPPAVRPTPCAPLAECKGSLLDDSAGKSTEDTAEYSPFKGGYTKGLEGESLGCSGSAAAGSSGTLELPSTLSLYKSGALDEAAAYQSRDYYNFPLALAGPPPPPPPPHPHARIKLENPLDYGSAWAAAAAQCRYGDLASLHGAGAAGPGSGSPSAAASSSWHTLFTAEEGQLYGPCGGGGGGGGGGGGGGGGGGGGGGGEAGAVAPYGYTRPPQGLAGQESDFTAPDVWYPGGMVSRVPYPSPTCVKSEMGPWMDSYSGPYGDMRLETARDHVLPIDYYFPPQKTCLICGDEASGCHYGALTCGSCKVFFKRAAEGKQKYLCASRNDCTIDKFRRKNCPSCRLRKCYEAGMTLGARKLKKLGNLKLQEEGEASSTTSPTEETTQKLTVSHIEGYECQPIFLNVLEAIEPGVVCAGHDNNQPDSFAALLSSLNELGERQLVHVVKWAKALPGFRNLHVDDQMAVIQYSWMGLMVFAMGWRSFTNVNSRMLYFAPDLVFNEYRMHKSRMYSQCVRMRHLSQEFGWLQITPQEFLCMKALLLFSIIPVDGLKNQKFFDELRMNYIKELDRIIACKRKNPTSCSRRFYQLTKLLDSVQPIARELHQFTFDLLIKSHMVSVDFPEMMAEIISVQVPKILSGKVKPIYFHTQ

The nature of test [2]: Tanguay_ZF_120hpf_MUSC: Oregon State University Tanguay Lab 120 Hour Post-fertilization zebrafish Assay for Muscle Malformation (AID 2284401; active means hit-call score of the fitted dose curve at least 0.9, where 1 is the maximum; inactive means score below 0.9). The gist of the method:
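Dechorionated Tropical 5D wild-type zebrafish embryos exposed statically from 6 to 120 hpf at 28C, one per well, in 0.64% DMSO. Muscle malformation scored present/absent by brightfield microscopy at 120 hpf, fitted against DMSO.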

The target of test [3] is Cytochrome P450 2C18 (Homo sapiens) (UniProt P33260). As to the kind of experiment: NVS_ADME_hCYP2C18: NovaScreen (NVS) CYP450-related Enzyme Activity (ADME) Assay for human CYP2C18 (AID 2283103; active means hit-call score of the fitted dose curve at least 0.9, where 1 is the maximum; inactive means score below 0.9). The gist of the method:
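Cell-free recombinant human CYP2C18 with fluorogenic substrate; fluorescence intensity read 0.5 h after dosing. Single-point screen at 10 uM in duplicate, then concentration-response up to 20 uM; loss of signal fitted against acetonitrile baseline.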

For test [4], the target named is human CYP4F12, CYP4F12 (gene 66002) (UniProt Q9HCS2). As to the kind of experiment: NVS_ADME_hCYP4F12: NovaScreen (NVS) CYP450-related Enzyme Activity (ADME) Assay for human CYP4F12 (AID 2283111). An outline of the steps: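 Cell-free fluorescence assay of recombinant human CYP4F12 activity on a specific substrate, read 0.5 h after dosing. Primary screen in duplicate at 10 uM, then concentration series for actives; loss of signal fitted against acetonitrile negative control.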
Sequence of human CYP4F12, CYP4F12 (gene 66002) (Q9HCS2 whole entry, looked up): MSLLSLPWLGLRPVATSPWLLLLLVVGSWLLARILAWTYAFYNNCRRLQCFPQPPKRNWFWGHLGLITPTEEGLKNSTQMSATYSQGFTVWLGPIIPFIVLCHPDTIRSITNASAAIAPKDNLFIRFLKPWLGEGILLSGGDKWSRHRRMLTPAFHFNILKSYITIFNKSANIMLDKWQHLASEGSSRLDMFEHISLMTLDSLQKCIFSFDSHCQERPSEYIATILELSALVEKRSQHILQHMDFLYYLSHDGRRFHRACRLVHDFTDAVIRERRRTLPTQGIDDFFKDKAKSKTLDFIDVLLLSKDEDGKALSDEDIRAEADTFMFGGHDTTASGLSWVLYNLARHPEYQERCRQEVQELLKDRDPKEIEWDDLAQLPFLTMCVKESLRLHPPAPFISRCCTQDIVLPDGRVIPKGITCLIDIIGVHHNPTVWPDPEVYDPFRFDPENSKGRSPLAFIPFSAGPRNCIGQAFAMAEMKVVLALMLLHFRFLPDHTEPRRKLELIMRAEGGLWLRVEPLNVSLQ

In a further test the test system is rat CYP2B1, gene 24300. Briefly: NVS_ADME_rCYP2B1: NovaScreen (NVS) CYP450-related Enzyme Activity (ADME) Assay for rat CYP2B1 (AID 2283117). The gist of the method: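 Recombinant rat CYP2B1 with fluorogenic substrate, read at 0.75 h. Primary screen in duplicate at 10 uM; compounds meeting threshold (e.g., 30% inhibition) re-run in concentration-response up to 20 uM. Fitted against acetonitrile control.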

Test [5] deals with rat CYP2C12, Cyp2c12 (gene 25011) (UniProt P11510). Briefly: NVS_ADME_rCYP2C12: NovaScreen (NVS) CYP450-related Enzyme Activity (ADME) Assay for rat CYP2C12 (AID 2283119). An outline of the steps: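 Cell-free recombinant rat CYP2C12 activity read by fluorescence 0.5 h after dosing; loss of signal versus acetonitrile control. Primary screen in duplicate at 10 uM; actives then run in concentration-response format.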
Sequence of rat CYP2C12, Cyp2c12 (gene 25011) (P11510 whole entry, looked up): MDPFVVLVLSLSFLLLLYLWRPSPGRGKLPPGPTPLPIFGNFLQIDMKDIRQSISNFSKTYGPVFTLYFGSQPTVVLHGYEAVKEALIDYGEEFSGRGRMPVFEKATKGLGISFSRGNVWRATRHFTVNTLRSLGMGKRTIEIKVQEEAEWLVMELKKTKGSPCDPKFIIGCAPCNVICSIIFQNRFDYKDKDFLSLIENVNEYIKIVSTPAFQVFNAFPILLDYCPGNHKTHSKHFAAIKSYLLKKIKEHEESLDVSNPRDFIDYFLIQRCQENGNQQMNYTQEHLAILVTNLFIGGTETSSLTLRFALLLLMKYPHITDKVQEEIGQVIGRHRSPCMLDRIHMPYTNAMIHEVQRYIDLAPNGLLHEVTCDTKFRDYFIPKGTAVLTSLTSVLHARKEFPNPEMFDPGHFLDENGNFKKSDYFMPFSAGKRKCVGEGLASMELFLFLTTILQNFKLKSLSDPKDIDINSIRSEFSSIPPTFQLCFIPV

Test [6] concerns the target human Acetylcholinesterase (AChE), ACHE (gene 43) (UniProt P22303). As to the kind of experiment: NVS_ENZ_hAChE: NovaScreen (NVS) Enzymatic Assay for human Acetylcholinesterase (AChE) (AID 2283129). The gist of the method:
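Cell-free colorimetric enzyme-activity assay; compounds read 0.33 hour after dosing, loss of signal vs DMSO baseline. Primary screen in duplicate at 25 uM single concentration, with active compounds retested in concentration series.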

The target of test [7] is Protein deacetylase HDAC6 (Homo sapiens) (UniProt Q9UBN7). Briefly: NVS_ENZ_hHDAC6: NovaScreen (NVS) Enzymatic Assay for human Histone Deacetylase 6 (HDAC6) (AID 2283164). The gist of the method: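 Recombinant human HDAC6 with fluorescent substrate, 1 h; product separated from substrate by electrophoretic mobility shift. Primary screen in duplicate at 25 uM; actives retested singly in concentration-response up to 50 uM, fitted relative to DMSO.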

The test system of test [8] is rat Monoamine Oxidase, MAO-A, Central (MAOAC), gene 29253. As to the kind of experiment: NVS_ENZ_rMAOAC: NovaScreen (NVS) Enzymatic Assay for rat Monoamine Oxidase, MAO-A, Central (MAOAC) (AID 2283243).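 Further: potency refers to inhibition seen as signal drop below DMSO baseline.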 An outline of the steps:
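Inhibition of rat brain-derived MAO-A was read by scintillation counting after 1.5 h exposure. Compounds screened first at 25 uM in duplicate, then in dose series if active.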

The target of test [9] is human CYP2C8, CYP2C8 (gene 1558) (UniProt P10632). Briefly: NVS_ADME_hCYP2C8: NovaScreen (NVS) CYP450-related Enzyme Activity (ADME) Assay for human CYP2C8 (AID 2283104; active means hit-call score of the fitted dose curve at least 0.9, where 1 is the maximum; inactive means score below 0.9). The gist of the method:
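Recombinant human CYP2C8 with fluorogenic substrate, 0.5 h, fluorescence intensity; signal loss fitted versus acetonitrile. Screened in duplicate at 10 uM, then actives run in concentration-response up to 20 uM.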

Test [10] deals with rat CYP2D1, Cyp2d1 (gene 266684) (UniProt P10633). Briefly: NVS_ADME_rCYP2D1: NovaScreen (NVS) CYP450-related Enzyme Activity (ADME) Assay for rat CYP2D1 (AID 2283122). The gist of the method: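 Cell-free fluorescence enzyme-activity assay on extracted rat CYP2D1 protein, read 0.75 h after dosing. Primary screen in duplicate at 10 uM; qualifying chemicals then run in concentration-response to 20 uM max, loss-of-signal versus acetonitrile baseline.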
Sequence of rat CYP2D1, Cyp2d1 (gene 266684) (P10633 whole entry, looked up): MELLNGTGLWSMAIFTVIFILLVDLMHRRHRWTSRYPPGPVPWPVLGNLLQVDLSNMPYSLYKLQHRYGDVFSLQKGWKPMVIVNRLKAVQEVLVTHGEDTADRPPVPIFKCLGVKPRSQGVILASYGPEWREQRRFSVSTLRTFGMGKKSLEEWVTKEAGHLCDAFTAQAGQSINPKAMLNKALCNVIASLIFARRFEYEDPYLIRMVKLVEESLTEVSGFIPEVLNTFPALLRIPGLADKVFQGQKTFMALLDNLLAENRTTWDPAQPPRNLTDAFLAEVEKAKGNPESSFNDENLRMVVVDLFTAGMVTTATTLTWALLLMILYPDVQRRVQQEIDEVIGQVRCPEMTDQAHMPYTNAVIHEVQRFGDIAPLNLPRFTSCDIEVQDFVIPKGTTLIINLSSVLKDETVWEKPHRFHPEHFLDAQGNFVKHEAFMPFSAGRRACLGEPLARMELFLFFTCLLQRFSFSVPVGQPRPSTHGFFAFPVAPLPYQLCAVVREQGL

The target of test [11] is Cellular tumor antigen p53 (Homo sapiens) (UniProt P04637). Briefly: TOX21_p53_BLA_p2_ratio: Tox21 HCT-116 p53 Agonism Beta-lactamase Assay, Ratio, Phase 2 (AID 2283592). The gist of the method: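 HCT-116 cells with p53-responsive beta-lactamase reporter, 4000 cells/well, preincubated 5 h, then compound in DMSO (217-fold dilution) for 16 h at 37C. CCF4-AM substrate 2 h at room temperature; 460/530 nm emission ratio fitted upward versus DMSO.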
Sequence of Cellular tumor antigen p53 (Homo sapiens) (P04637 whole entry, looked up): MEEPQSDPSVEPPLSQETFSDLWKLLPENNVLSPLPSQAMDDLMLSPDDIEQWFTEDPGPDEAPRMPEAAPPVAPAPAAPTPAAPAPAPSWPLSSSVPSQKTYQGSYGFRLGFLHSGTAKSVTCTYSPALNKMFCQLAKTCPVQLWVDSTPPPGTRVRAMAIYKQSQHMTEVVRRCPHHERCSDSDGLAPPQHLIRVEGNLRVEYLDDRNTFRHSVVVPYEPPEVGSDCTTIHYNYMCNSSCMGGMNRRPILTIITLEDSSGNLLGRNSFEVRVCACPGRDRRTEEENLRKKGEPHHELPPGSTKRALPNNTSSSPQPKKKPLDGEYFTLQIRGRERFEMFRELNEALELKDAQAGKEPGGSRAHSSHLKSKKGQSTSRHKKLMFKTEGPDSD

The target is the same in test [12]. Briefly: TOX21_p53_BLA_p3_ratio: Tox21 HCT-116 p53 Agonism Beta-lactamase Assay, Ratio, Phase 3 (AID 2283596). The gist of the method: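 HCT116 p53-bla cells (4000/well) given compound in DMSO (217-fold dilution) after 5 h, incubated 16 h at 37C. CCF4-AM substrate 2 h at room temperature; 460/530 nm emission ratio, gain fitted against DMSO.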
Test [13] has the same target. As to the kind of experiment: TOX21_p53_BLA_p5_ratio: Tox21 HCT-116 p53 Agonism Beta-lactamase Assay, Ratio, Phase 5 (AID 2283599). The gist of the method: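 HCT-116 p53-bla cells (4000/well) plated 5 h, dosed with compound (217-fold DMSO dilution) for 16 h at 37 C; CCF4-AM substrate 2 h at room temperature. Activity is the 460/530 nm emission ratio (405 nm excitation), fitted in gain-of-signal direction versus DMSO.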

Test [14] has the same target. As to the kind of experiment: TOX21_p53_BLA_p4_ratio: Tox21 HCT-116 p53 Agonism Beta-lactamase Assay, Ratio, Phase 4 (AID 2283601). An outline of the steps: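 HCT-116 p53 beta-lactamase reporter cells (4000/well) preincubated 5 h, then compound (217-fold dilution of DMSO stock) for 16 h at 37C. CCF4-AM substrate added 2 h at room temperature; 460/530 nm emission ratio fitted upward versus DMSO.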

The nature of test [15]: ATG_M_32_XSP2: Attagene TRANS-FACTORIAL Multi-Species (XSP2) HepG2 Assay for M19 Transcription Factor (Internal Marker) (AID 2283826). An outline of the steps: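 HepG2 cells transiently transfected with GAL4-UAS reporter units; XSP2 panel included 3 nM 6-alpha-fluorotestosterone and 1.5 nM norgestrel for androgen receptor stimulation. Reporter mRNA read 24 h post-dosing by RT-PCR/capillary electrophoresis; fitted upward versus DMSO.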

A short description of test [16]: CCTE_Harrill_HTTr_Apoptosis_PRF_DMEM_12hr: (Pilot) CCTE's 12-hour Apoptosis Assessment for the High-Throughput Transcriptomics (HTTr) Platform, in MCF-7 cells cultured in phenol red-free DMEM + 10% charcoal-stripped fetal bovine serum, Harrill Lab (AID 2283985; active means hit-call score of the fitted dose curve at least 0.9, where 1 is the maximum; inactive means score below 0.9). An outline of the steps: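 MCF-7 cells in phenol red-free DMEM with 10% charcoal-stripped FBS, eight-point dilution series, 12 h exposure. Caspase-3/7 activation imaged by high content imaging with CellEvent Green reagent; bidirectional fit vs DMSO.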

Sequence of Cytochrome P450 2C18 (Homo sapiens) (P33260 whole entry, looked up): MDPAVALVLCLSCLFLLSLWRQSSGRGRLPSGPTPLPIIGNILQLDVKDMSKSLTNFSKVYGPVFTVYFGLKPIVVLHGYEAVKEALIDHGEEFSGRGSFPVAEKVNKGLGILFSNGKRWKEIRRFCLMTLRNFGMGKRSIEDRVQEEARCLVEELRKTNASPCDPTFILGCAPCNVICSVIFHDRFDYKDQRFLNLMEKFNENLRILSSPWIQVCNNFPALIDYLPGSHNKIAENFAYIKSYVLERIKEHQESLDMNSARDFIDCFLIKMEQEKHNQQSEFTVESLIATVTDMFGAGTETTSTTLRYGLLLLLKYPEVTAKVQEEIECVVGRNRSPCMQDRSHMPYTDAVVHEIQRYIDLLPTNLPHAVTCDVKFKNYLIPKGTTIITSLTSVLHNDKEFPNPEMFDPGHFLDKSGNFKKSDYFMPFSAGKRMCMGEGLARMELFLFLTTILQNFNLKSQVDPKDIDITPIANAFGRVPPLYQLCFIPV
Sequence of human CYP2C8, CYP2C8 (gene 1558) (P10632 whole entry, looked up): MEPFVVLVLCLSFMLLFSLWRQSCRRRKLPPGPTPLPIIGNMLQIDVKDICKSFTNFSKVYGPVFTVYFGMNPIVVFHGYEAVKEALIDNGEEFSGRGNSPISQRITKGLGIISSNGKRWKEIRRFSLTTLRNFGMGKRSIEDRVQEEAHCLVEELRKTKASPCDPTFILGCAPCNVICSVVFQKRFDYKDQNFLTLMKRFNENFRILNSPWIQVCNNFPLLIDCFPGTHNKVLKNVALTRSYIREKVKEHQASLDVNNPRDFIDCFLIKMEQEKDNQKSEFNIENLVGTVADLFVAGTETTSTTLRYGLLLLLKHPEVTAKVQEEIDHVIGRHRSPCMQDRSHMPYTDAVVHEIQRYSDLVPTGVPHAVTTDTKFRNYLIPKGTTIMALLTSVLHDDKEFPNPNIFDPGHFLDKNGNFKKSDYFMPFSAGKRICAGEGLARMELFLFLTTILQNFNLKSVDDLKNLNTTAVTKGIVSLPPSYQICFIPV
Sequence of human Acetylcholinesterase (AChE), ACHE (gene 43) (P22303 whole entry, looked up): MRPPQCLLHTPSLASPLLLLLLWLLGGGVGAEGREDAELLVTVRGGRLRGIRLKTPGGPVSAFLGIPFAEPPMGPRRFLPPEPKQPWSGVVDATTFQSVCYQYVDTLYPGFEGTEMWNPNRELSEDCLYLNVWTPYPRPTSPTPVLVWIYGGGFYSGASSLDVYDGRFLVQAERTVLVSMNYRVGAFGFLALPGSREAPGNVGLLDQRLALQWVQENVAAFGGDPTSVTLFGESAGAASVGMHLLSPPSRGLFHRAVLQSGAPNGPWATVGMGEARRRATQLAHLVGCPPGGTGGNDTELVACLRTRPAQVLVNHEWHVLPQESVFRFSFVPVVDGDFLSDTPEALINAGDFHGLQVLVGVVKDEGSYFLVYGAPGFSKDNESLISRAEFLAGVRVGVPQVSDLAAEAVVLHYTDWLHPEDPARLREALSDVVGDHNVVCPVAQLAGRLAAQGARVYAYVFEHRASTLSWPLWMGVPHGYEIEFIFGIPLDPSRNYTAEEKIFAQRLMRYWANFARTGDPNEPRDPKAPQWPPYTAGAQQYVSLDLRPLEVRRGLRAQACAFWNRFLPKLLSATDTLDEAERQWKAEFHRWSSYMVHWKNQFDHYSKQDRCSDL

Turning to `O=S(=O)(OCC(F)F)C(F)(F)F`, the outcome in test [1] and in test [2] was inactive.

The AC50 is the midpoint of the concentration-response curve, whichever way the signal moves. In the case of `C[C@]12CC[C@@H]3c4ccc(O)cc4CC[C@H]3[C@@H]1CC[C@@H]2O`, the AC50 in test [3] is 9.57 µM (active); in the test with rat CYP2B1, gene 24300 it was 14.1 µM (active). Moreover, the molecule was classed as inactive in test [4] and in test [5].

For `CC(=O)[C@H]1CC[C@H]2[C@@H]3CCC4=CC(=O)CC[C@]4(C)[C@H]3CC[C@]12C`, the AC50 in test [3] is 7.03 µM (active) and 2.27 µM (active); in test [6] it was 4.82 µM (active). Further, the outcome was “inactive” in test [3]; “inactive” in test [4]; “inactive” in the test on rat CYP2B1, gene 24300; “inactive” in test [7]; “inactive” in test [8].

Consider `C=CCOC(Cn1ccnc1)c1ccc(Cl)cc1Cl` (stereo not drawn), for which the AC50 was 0.427 µM (active) in test [3]; 6.22 µM (active) in [9]; 0.0108 µM (active) in the test on rat CYP2B1, gene 24300; 2.13 µM (active) in [5]; 3.58 µM (active) in test [10]; 76.1 µM (active) and 72.5 µM (active) in test [11]. Moreover, the AC50 in [12] is 83 µM (active) and 73.3 µM (active); in test [13] it was 79.4 µM (active) and 77.2 µM (active); in [14], 80.8 µM (active) and 83.9 µM (active). Besides, the outcome in test [11], in test [12], in test [13], in [14], in test [15] and in test [16] was inactive.

Take `O=C(O)C(F)(OC(F)(F)C(F)(OC(F)(F)C(F)(F)C(F)(F)F)C(F)(F)F)C(F)(F)F` (stereo not drawn): the molecule was classed as inactive in [1] and in [2].

Consider `C=CC(=O)OCC(F)(F)C(F)(F)C(F)(F)C(F)(F)C(F)(F)C(F)(F)C(F)(F)F`, for which the outcome in test [1] and in test [2] was inactive.

On to `O=C(Cl)C(F)(F)C(F)(F)C(F)(F)C(=O)Cl`, for which the molecule was called inactive in [1] and in [2].

In the case of `Cc1ccc(S(=O)(=O)OCC(F)(F)C(F)(F)C(F)(F)C(F)(F)C(F)(F)C(F)F)cc1`, the call in test [1] and in test [2] was inactive.

Take `CCCCOC(=O)C(C)Oc1ccc(Oc2ccc(C(F)(F)F)cn2)cc1` (stereo not drawn): in the test on rat CYP2B1, gene 24300, the outcome was inactive.

`BrC1CCC(Br)C(Br)CCC(Br)C(Br)CCC1Br` (stereo not drawn): the result in the test with rat CYP2B1, gene 24300 was inactive.

Values taken from PubChem BioAssay (EPA / NIEHS).
